Data on 16 compounds can be found in PubChem BioAssay (NCATS).

Experiment [1] in a line: AP1 Signaling Pathway (AID 357).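 Also: ME-180 reporter cells stimulated with EGF at its EC50 level; % is scaled to controls: 0 for no effect and ±100 for the full control effect.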 The following applies: ME-180 (cervical carcinoma) AP-1-bla reporter, EGF-induced, beta-lactamase ratio, 5 h; at 7.69 µM (top of the series) unless noted. The procedure, abridged:
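Modulation of EGF-driven AP-1 transcription was assessed with a beta-lactamase reporter in ME-180 cells. Compound and EC50 EGF were co-incubated 5 hours at 37 °C before 2.5-hour CCF4 loading at room temperature and dual-emission reading.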

Experiment [2] can be described thus: NFAT Signaling Pathway (AID 444).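 Also: carbachol stimulus at about its EC50 of 1 µM final; % is scaled to controls: 0 for no effect and ±100 for the full control effect.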 The following applies: Jurkat NFAT-bla M1, carbachol, beta-lactamase ratio, 5 h; at 7.69 µM (top of the series) unless noted. The procedure, abridged:
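Read-out: CCF4 FRET ratio (460 nm/530 nm) after 1 h RT dye loading, used for %activity and AC50 from titration series. Cells: Jurkat NFAT-β-lactamase/M1 line, treated with compound plus 1 uM carbachol for 5 h, 37 °C.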

Experiment [3] addresses Glucocorticoid receptor (Homo sapiens) (UniProt P04150). Nature of the experiment: GR-GFP Redistribution (AID 450;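 active = compounds whose dose series gives a full or clear partial fitted curve of increased nuclear translocation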; also: potency is read from the fitted curve at half-maximal effect). To be noted: U2OS GR-GFP nuclear translocation, laser cytometry, 2 h.
Experiment [4] shares this target. Nature of the experiment: GR-EFC Redistribution (AID 451; calls by dose curve; also: potency is read from the fitted curve at half-maximal effect). The following applies: CHO-K1 GR-EFC translocation, beta-gal luminescence, 2 h. The procedure, abridged:
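Translocation of GR-ED fusion to nuclear EA restores b-gal, read by luminescence after 1 h room-temperature detection. Engineered CHO-K1 biosensor cells, 1,000/well, exposed 2 h at 37 C to titrations up to 46 uM final.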

Experiment [5] has as its target Mitogen-activated protein kinase 10 (Mus musculus) (UniProt Q61831). Nature of the experiment: JNK3 AlphaScreen Assay (AID 530).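 Also: kinase came from lysate of stimulated human HepG2 cells; signal reports phosphorylation of biotinylated GST-cJun 1-79 at Ser73 with 10 µM ATP; % is scaled to controls: 0 for no effect and ±100 for the full control effect.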 The procedure, abridged:
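Compound titrations were preincubated 15 minutes at room temperature with substrate, antibody and pre-activated JNK3-containing HepG2 lysate. Reactions were started with 10 uM ATP and stopped with EDTA-containing bead buffer for AlphaScreen detection.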
(In general: In Alpha technology, singlet oxygen from a donor bead excites a nearby acceptor bead.)

The target of experiment [6] is Ubiquitin carboxyl-terminal hydrolase 1 (Homo sapiens) (UniProt O94782). Nature of the experiment: Inhibitors of USP1/UAF1: Pilot qHTS (AID 504865; active = well fitted inhibition curve with a large enough effect; also: nearly all actives have a fitted effect of over 35% in size; also: potency is read from the fitted curve at half-maximal effect;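 as to activity change, negative = inhibition: rhodamine fluorescence freed from ubiquitin-rhodamine substrate followed over time; top concentration of the series differs between compounds; % is scaled to controls: 0 for no effect and ±100 for the full control effect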). The procedure, abridged:
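1nM USP1/UAF1 + cpd, 15 min RT; start w/ Ub-Rho 150nM final; kinetic FL 480/540 nm, 6 reads q60 s. Buffer 50mM HEPES pH 7.8, 0.5mM EDTA, 1mM TCEP, 0.01% Tween-20, 0.1 mg/ml BSA.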
(Quantitative high-throughput screening tests each substance at several concentrations.)

Unmarked numbers belong to inactive results. Inconclusive results are not listed. Active and inactive are the calls of the source. Unless noted, calls follow the shape of the dose curve; as a rule, active = well fitted curve in either direction with a large enough effect (not every such curve was filed as active); inconclusive = small, poorly fitted or top-dose-only effect, or another doubt; inactive = flat fitted curve, though single readings scatter.

Sequence of Glucocorticoid receptor (Homo sapiens) (P04150 whole entry, looked up): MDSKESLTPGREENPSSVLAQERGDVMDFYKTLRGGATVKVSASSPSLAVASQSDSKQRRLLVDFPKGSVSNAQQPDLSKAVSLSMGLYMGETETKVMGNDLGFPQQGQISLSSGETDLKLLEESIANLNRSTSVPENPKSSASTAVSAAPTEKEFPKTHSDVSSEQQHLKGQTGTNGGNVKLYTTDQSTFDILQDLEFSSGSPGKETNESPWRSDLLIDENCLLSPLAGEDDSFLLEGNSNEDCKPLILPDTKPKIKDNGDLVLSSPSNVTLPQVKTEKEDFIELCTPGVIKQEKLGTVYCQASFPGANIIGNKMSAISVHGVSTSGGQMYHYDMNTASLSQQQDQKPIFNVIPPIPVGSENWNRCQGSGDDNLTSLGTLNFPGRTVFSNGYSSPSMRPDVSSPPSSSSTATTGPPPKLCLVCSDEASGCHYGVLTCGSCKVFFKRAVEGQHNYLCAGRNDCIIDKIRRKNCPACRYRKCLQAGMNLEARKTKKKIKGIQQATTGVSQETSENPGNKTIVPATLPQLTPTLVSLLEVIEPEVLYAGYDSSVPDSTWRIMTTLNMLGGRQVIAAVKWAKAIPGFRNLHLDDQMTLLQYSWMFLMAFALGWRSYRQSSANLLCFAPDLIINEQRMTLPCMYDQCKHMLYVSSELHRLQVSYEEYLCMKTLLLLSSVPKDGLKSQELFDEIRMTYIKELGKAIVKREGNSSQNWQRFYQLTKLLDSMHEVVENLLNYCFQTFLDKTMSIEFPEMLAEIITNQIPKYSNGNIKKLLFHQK
Sequence of Ubiquitin carboxyl-terminal hydrolase 1 (Homo sapiens) (O94782 whole entry, looked up): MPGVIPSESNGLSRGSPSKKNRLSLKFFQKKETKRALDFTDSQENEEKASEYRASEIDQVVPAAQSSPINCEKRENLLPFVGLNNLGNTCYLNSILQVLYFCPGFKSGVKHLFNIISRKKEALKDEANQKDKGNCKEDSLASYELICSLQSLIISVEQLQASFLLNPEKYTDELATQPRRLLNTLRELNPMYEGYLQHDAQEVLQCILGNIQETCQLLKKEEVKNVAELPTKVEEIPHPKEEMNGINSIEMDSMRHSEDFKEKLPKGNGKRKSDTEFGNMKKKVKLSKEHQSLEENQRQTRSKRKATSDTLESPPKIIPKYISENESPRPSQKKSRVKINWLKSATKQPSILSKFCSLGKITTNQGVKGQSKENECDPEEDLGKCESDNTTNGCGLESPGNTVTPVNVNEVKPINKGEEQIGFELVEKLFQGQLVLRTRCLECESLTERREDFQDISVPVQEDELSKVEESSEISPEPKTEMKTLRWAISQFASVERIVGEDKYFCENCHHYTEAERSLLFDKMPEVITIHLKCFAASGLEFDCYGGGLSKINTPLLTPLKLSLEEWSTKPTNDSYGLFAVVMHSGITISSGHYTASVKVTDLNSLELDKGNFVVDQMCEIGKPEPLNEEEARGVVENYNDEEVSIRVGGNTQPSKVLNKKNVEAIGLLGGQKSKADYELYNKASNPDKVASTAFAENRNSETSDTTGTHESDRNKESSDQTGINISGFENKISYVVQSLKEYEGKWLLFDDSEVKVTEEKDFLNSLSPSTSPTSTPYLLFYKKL

As to `COc1ccc2[nH]cc(CCNc3ncncc3-c3ccccc3OC)c2c1`, the activity change, negative = inhibition in experiment [1] was -16.8%; in experiment [2] it was -9.5%. Besides, the Potency in experiment [3] and in experiment [4] was greater than 46 µM in each case. In addition, the Potency entry in experiment [5] and in experiment [6] was “inactive” each time.
Consider `Clc1ccccc1-c1nc(Nc2ccncc2)c2ccccc2n1`, for which the activity change, negative = inhibition was -2.96% in experiment [1] and 8.97% in experiment [2]. Besides, in experiment [4], the Potency is greater than 46 µM. The Potency result in experiment [5] was “inactive”.
As for `COc1ccc2[nH]cc(CCNc3cc(-c4ccccc4OC)ncn3)c2c1`, the activity change, negative = inhibition in experiment [2] is -7.55%. In addition, the Potency in experiment [3] and in experiment [4] was greater than 46 µM in each case. Further, the Potency entry in experiment [5] and in experiment [6] was “inactive” throughout.
As to `O=c1c(-c2ccccc2)nc2cnc(N3CCOCC3)nc2n1CCc1ccccc1`, the values for the Potency in experiment [3] and in experiment [4] were greater than 9.22 µM and greater than 46 µM, respectively. Also, the Potency result in experiment [6] is “inactive”.
As to `N#CCCn1c(=O)c(-c2ccc(Cl)cc2)nc2cnc(N3CCOCC3)nc21`, the activity change, negative = inhibition in experiment [1] is 0.155%; in experiment [2], 5.23%. The Potency was greater than 9.22 µM in experiment [3] and greater than 46 µM in experiment [4]. In addition, the Potency result in experiment [5] and in experiment [6] was “inactive” each time.
For `CN(Cc1ccco1)c1ncnc2ccc(-c3cccc(NS(C)(=O)=O)c3)cc12`, the activity change, negative = inhibition in experiment [2] is 14.3%. For the same compound, the Potency in experiment [3] and in experiment [4] was greater than 46 µM throughout. Further, the Potency entry in experiment [5] and in experiment [6] was “inactive” in each case.
With `COCCn1c(=O)c(-c2ccc(F)cc2)nc2cnc(Nc3cccc(OC)c3)nc21`, the activity change, negative = inhibition in experiment [1] is -8.42%; in experiment [2], -5.01%. The Potency in experiment [3] was greater than 9.22 µM; in experiment [4], greater than 46 µM. Moreover, the Potency result in experiment [5] and in experiment [6] was “inactive” in each case.
As to `COc1ncc2nc(-c3ccccc3)c(=O)n(CCc3ccccc3)c2n1`, the activity change, negative = inhibition in experiment [1] was -6.17%; in experiment [2] it was -3.72%. In addition, the Potency in experiment [3] is greater than 9.22 µM; in experiment [4] it was greater than 46 µM. Besides, the Potency entry in experiment [6] is “inactive”.
As for `Cc1ccccc1-c1nc(Nc2ccncc2)c2ccccc2n1`, the activity change, negative = inhibition in experiment [1] was -17.3%; in experiment [2], 6.78%. Moreover, the Potency in experiment [3] and in experiment [4] was greater than 46 µM in each case. Besides, the Potency result in experiment [5] was “inactive”.
`CN(C)c1ccc(-c2nccc(Nc3ccc(F)cc3)n2)cc1`: the activity change, negative = inhibition in experiment [1] was -4.1%; in experiment [2], -29.4%. Moreover, the Potency in experiment [3] and in experiment [4] was greater than 46 µM each time. Also, in experiment [5], the Potency result is “inactive”.
Consider `COCCNc1ncnc2ccc(-c3ccccc3OC)cc12`, for which the activity change, negative = inhibition is -6.49% in experiment [1] and 2.23% in experiment [2]. In addition, the Potency in experiment [3] and in experiment [4] was greater than 46 µM throughout. The Potency entry in experiment [5] and in experiment [6] was “inactive” each time.
`COc1ccc2[nH]cc(CCNc3nc(-c4ccccc4OC)nc4ccccc34)c2c1`: in experiment [1], the activity change, negative = inhibition is 23.7%. The Potency in experiment [3] and in experiment [4] was greater than 46 µM throughout. For the same compound, in experiment [6], the Potency entry was “inactive”.
Turning to `CCNc1ncc2nc(CCc3ccccc3)c(=O)n(CCC#N)c2n1`, the activity change, negative = inhibition in experiment [1] is -12.2%; in experiment [2], -10.7%. Further, the Potency was greater than 9.22 µM in experiment [3] and greater than 46 µM in experiment [4]. Besides, the Potency entry in experiment [5] and in experiment [6] was “inactive” each time.
As to `CN1CCN(c2ncnc3ccc(-c4ccccc4C(F)(F)F)cc23)CC1`, the activity change, negative = inhibition in experiment [2] was -19.6%. Besides, the Potency in experiment [3] and in experiment [4] was greater than 46 µM throughout. In addition, the Potency result in experiment [6] is “inactive”.
Take `CN1CCN(c2ncc3nc(-c4cccc(C#N)c4)c(=O)n(CCc4ccccc4)c3n2)CC1`: the activity change, negative = inhibition is 11.8% in experiment [1] and -0.0285% in experiment [2]. Further, the Potency is greater than 9.22 µM in experiment [3] and greater than 46 µM in experiment [4]. Moreover, the Potency entry in experiment [5] and in experiment [6] was “inactive” each time.
Turning to `N#Cc1cccc(-c2ccc3ncnc(NCc4cccs4)c3c2)c1`, the Potency in experiment [3] is greater than 46 µM; in experiment [4] it was greater than 46 µM; in experiment [6], 22.4 µM (active). Also, the Potency result in experiment [5] was “inactive”.
